Screen size: about 220,000 compounds; about 16,000 (7.3%) were called active. Not shown: some 25% with an inconclusive outcome. The call rests on the fitted dose curve; in most records, active means well fitted inhibition curve with a large enough effect (not every such curve was filed as active); inconclusive means small, poorly fitted or top-dose-only effect, or another doubt; inactive means no such curve, though single readings can be large or run the other way. The entries come from a sample that favours actives as a whole. Entries that show only a call come without a potency.
Molecular target: Aldehyde dehydrogenase 1A1 (Homo sapiens) (UniProt P00352)
Experiment: qHTS Assay for Inhibitors of Aldehyde Dehydrogenase 1 (ALDH1A1)
Details: Purified ALDH1A1, NADH fluorescence, propionaldehyde substrate; series mostly up to 75.3 µM
Potency means the concentration at half of the fitted maximal effect.

Sequence of Aldehyde dehydrogenase 1A1 (Homo sapiens) (P00352 whole entry, looked up): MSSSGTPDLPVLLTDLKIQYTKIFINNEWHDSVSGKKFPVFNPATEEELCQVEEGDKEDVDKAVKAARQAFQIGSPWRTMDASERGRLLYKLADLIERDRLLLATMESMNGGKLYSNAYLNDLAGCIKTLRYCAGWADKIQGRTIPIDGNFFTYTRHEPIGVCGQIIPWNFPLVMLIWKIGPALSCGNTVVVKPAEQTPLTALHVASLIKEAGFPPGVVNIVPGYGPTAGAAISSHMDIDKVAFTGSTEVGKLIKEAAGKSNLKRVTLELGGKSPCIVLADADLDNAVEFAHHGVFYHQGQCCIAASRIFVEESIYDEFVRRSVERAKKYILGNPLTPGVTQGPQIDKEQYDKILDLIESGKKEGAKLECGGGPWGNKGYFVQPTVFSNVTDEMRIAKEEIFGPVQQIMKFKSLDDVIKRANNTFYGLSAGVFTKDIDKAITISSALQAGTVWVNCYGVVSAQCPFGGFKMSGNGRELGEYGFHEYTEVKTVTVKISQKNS

Compound | Potency
CC1=C/C(=N\OS(=O)(=O)c2ccccc2)C=CC1=O | 11.2 µM (active)
c1ccc2nc(C3=NCCN3)cnc2c1 | inactive
O=C(CSc1ccccc1F)NC1CCS(=O)(=O)C1 (stereo not drawn) | inactive
CCC(C)NC(=O)CCCc1ccccc1 (stereo not drawn) | inactive
S=C(NCc1ccc2c(c1)OCO2)NCc1ccco1 | 20 µM (active)
COc1ccc(Br)cc1C(=O)NC(=S)Nc1cc(-c2nc3ccccc3[nH]2)ccc1C | 12.6 µM (active)
O=C(Nc1ccc(N2CCN(C(=O)c3cccs3)CC2)cc1)c1cccnc1Cl | inactive
C=C(C)c1cccc(C(C)(C)NC(=O)NCCN(CC)CC)c1 | inactive
CN(C)c1ccc(/C=C/C(=O)c2ccc(O)cc2)cc1[N+](=O)[O-] | 17.8 µM (active)
COC(=O)C(C(=O)Nc1cccc(Cl)c1C)C1CCCC1 (stereo not drawn) | inactive
CCC(C)Sc1nc2c(c(=O)[nH]c(=O)n2C)n1CC(O)COc1cccc2ccccc12 (stereo not drawn) | 25.1 µM (active)
COc1cc(C2/C(=C(\O)c3ccc4c(c3)CC(C)O4)C(=O)C(=O)N2Cc2ccco2)ccc1O (stereo not drawn) | inactive
CO/N=C(\N)c1ccc([N+](=O)[O-])cc1 | inactive
Cn1c(SCC(=O)Nc2ccc(Br)cc2F)nnc1-c1ccco1 | inactive
CCS(=O)(=O)C1=NSC2=NC(=O)/C(=C\c3cc(C)n(-c4cccc(OC)c4)c3C)C(=N)N21 | 20 µM (active)
O=C(CSc1nnc2ccc(-c3ccncc3)nn12)N1CCCCC1 | inactive
C=C1c2cc(CC)ccc2NC(=O)N1c1ccc(C)cc1 | inactive
Cc1c(C=O)c2ccccc2n1CC(=O)O | inactive
COc1cc(/C=N/O)cc(Br)c1OCc1cccc(Cl)c1 | inactive
O=C(c1ccc(F)cc1)N1CCCC(c2nc(-c3cccs3)no2)C1 (stereo not drawn) | inactive
CCOc1ccc(N(CC(=O)NCc2ccc(OC)cc2)S(=O)(=O)c2c(C)noc2C)cc1 | inactive
CC1CN(S(=O)(=O)c2ccc(C(=O)NN3CCN(C)CC3)cc2)CC(C)O1 (stereo not drawn) | inactive
CC(=O)Nc1ccc(NC(=O)C(C)n2c3ccccc3c3nc(=O)cc(C)n32)cc1 (stereo not drawn) | inactive
CCOC(=O)c1c(C)oc2ccc(OCC(=O)N(CC)CC)cc12 | 11.2 µM (active)
Cc1cccc(NC(=S)N2CCC(O)CC2)c1C | inactive
COc1cccc(OCC(O)CN2CCN(CCO)CC2)c1 (stereo not drawn) | inactive
O=C1CC(c2ccccc2)C(=O)N1c1cccc(O)c1 (stereo not drawn) | inactive

Compound | Potency
COc1ccc(CCNC(=O)COC(=O)/C=C/c2cccs2)cc1OC | inactive
COc1cccc(CNC(=O)CCC2CCCN(Cc3ccc(OC(F)F)cc3)C2)c1 (stereo not drawn) | inactive
CC(=O)Nc1ccc(S(=O)(=O)N(C)c2ccc(OCC(=O)OCC(=O)N3CCCCC3)cc2)cc1 | inactive
Cc1nn(CC(=O)Nc2ccc3c(c2)OCO3)c(C)c1[N+](=O)[O-] | inactive
NC(=O)C1=C[C@H](c2csc3ccccc23)C[C@H](OCc2ccc(CO)cc2)O1 | 8.91 µM (active)
Cc1ccc2nc(-c3ccccn3)cc(C(=O)Nc3ccc4c(c3)OCO4)c2c1 | inactive
Cc1nn(CCOc2ccccc2)c(=O)n1-c1ccccc1F | inactive
CN1CCN(CCCCOc2ccccc2-c2ccccc2)CC1 | 10 µM (active)
COc1ccc(NC(=O)N2CCC(Cc3ccccc3)CC2)cc1 | inactive
CCOC(=O)C1(Cc2cccc(OC)c2)CCN(C(C)COC)CC1 (stereo not drawn) | inactive
CCOC(=O)C1C(=O)NCC1c1ccccc1 (stereo not drawn) | inactive
O=C(Oc1ccc([N+](=O)[O-])cc1)c1ccc(Cl)c(S(=O)(=O)N2CCCCC2)c1 | 12.6 µM (active)
O=C(CC1NCCc2ccccc21)Nc1cccc(Cl)c1 (stereo not drawn) | inactive
O=C(NC1(C(F)(F)F)NC(=O)N(C2CCCCC2)C1=O)c1ccco1 (stereo not drawn) | inactive
CN1CCN(C(=O)Cn2c(C(F)(F)F)nc3ccccc32)CC1 | inactive
C/C(=N\NC(=O)NC1CCCCC1)c1ccc(OC(F)F)cc1OC(F)F | inactive
CCOc1ccc(NC(=O)CC2NCCNC2=O)cc1 (stereo not drawn) | inactive
CSc1nc2sc3c(c2c(=O)[nH]1)CCc1ccccc1-3 | inactive
CC(=O)Nc1ccn(Cc2c(F)cccc2Cl)n1 | inactive
CN(C)C(=O)c1nc2ccc(Cl)cn2c1CN1CCN(c2ncccn2)CC1 | inactive
Cc1c(Br)c([N+](=O)[O-])nn1CC(=O)N1CCN(Cc2ccccc2)CC1 | inactive
CC(=O)c1cccc(NC(=O)[C@@H](NC(N)=O)C(C)C)c1 | inactive
CC(C(=O)O)n1cnc2sc3c(c2c1=O)CCCC3 (stereo not drawn) | inactive
COc1ccc(Cl)cc1NC(=O)CNc1ccccc1F | 31.6 µM (active)
CC[C@H](C)[C@@H](NC(=O)O[C@@H]1C(=O)c2cc(OC)ccc2O[C@H]1c1cccc(OC)c1)C(=O)OC | inactive
Nc1ccc(OCC(O)C[n+]2ccc(CCS(=O)(=O)[O-])cc2)cc1 (stereo not drawn) | inactive

Reference: PubChem BioAssay AID1030 (National Center for Advancing Translational Sciences (NCATS), 2008)
